Test results as given in the supplement of paper PMC10849652.
About 8,800 targets were measured; listed, in parts, are those with a hit and a random draw of the rest. About 0.5% of all pairs of compound and target were hits.

compound: C[C@@H](Oc1cc(-c2cnn(C3CCNCC3)c2)cnc1N)c1c(Cl)ccc(F)c1Cl [crizotinib]; assay: log2 fold change, soluble protein after heating vs DMSO (PISA); higher = thermal stabilisation; K562 lysate, 10 uM; active = over 0.2 and 3.5 SD of the protein, either way, in both replicates (recomputed)
Summary of the method: (§1)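 K562 pellets were dounce-homogenised in PBS pH 7.4 containing 1 mM MgCl2, and the crude extract, at 1 mg/mL protein, was exposed to 10 μM compound for 30 min. Aliquots were heated for 3 min across 48°C-58°C, pooled, brought to 0.5% NP-40 at 4°C and spun at 21,000xg for 90 min, with the supernatant taken as soluble protein. TMTpro 16plex LC-MS/MS with equalised channel sums quantified that protein. Values are log-two fold changes in thermal stability relative to solvent controls, taken from duplicates.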

Sequence of UniProt Q9NZM4 (Q9NZM4 whole entry, looked up): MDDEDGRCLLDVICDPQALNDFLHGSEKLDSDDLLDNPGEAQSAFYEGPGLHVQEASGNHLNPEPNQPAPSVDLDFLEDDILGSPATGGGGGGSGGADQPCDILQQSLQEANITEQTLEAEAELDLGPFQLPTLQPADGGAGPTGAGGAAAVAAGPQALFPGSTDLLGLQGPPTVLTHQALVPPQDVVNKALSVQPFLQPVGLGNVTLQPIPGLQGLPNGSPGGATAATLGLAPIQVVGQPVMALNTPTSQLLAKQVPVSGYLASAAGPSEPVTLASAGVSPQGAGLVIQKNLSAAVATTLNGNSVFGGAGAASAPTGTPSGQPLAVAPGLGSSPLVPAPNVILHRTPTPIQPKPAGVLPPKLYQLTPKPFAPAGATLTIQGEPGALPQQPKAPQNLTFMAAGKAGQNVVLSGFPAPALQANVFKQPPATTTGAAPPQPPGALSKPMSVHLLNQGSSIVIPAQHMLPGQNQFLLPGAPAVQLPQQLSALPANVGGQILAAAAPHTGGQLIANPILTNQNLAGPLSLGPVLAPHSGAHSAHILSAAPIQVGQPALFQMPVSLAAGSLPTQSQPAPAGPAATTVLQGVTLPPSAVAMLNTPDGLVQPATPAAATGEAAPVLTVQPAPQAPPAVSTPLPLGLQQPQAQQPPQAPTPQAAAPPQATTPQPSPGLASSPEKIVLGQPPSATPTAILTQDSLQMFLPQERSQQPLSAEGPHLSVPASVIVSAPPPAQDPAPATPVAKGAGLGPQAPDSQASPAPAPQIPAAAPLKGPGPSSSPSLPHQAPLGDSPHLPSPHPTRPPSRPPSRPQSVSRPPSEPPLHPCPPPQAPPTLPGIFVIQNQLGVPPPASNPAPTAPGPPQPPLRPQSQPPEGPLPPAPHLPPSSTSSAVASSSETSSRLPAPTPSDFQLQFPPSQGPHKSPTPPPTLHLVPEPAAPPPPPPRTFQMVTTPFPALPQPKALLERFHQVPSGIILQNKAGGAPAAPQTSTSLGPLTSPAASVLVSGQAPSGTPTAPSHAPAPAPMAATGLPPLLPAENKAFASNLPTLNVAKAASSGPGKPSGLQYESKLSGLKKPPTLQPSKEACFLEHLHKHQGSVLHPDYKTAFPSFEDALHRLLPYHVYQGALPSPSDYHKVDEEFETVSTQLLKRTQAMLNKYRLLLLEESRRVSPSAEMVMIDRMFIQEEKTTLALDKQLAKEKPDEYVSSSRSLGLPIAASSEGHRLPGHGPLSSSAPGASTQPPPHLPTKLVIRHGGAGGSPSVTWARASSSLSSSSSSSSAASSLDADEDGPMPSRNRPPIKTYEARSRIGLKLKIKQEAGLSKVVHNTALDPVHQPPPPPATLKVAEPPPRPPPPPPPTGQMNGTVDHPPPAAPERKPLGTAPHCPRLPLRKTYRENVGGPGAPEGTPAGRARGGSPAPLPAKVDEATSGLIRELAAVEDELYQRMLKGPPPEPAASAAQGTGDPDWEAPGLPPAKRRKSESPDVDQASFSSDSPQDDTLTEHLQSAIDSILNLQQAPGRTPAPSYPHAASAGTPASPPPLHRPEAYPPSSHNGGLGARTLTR
Sequence of UniProt Q00536 (Q00536 whole entry, looked up): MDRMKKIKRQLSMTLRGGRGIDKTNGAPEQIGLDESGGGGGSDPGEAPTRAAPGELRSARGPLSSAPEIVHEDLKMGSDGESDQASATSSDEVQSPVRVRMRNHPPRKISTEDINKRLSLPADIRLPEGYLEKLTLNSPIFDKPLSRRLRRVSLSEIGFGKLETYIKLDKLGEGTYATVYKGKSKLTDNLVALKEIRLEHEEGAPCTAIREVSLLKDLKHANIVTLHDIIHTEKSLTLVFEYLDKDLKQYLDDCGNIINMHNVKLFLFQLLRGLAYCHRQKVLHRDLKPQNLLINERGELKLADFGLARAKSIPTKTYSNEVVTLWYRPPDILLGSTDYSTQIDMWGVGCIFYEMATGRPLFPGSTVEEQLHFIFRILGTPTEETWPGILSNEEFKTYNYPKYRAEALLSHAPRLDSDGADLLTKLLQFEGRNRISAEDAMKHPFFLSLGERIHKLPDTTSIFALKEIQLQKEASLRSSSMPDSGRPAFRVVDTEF
Sequence of UniProt Q15059 (Q15059 whole entry, looked up): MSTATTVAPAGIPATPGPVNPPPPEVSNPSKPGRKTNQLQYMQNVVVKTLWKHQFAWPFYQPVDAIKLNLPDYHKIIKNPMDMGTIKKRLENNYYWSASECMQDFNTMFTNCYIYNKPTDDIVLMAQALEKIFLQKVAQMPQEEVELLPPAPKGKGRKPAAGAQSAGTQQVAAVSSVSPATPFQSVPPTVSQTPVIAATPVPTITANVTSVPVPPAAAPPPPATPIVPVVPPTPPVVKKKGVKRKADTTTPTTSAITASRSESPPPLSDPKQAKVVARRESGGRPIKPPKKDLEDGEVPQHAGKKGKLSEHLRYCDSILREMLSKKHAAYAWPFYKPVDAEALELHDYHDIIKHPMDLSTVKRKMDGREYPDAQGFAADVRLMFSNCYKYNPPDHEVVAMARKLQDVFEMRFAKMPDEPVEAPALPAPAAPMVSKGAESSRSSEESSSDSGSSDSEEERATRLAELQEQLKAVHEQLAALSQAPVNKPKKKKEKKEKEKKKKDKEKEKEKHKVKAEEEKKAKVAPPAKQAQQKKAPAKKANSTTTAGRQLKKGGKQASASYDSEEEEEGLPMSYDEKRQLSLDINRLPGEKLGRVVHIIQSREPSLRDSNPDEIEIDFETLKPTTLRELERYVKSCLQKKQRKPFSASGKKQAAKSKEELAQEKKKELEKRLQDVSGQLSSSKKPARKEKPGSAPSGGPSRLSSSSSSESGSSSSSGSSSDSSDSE
Sequence of UniProt Q8IYX8 (Q8IYX8 whole entry, looked up): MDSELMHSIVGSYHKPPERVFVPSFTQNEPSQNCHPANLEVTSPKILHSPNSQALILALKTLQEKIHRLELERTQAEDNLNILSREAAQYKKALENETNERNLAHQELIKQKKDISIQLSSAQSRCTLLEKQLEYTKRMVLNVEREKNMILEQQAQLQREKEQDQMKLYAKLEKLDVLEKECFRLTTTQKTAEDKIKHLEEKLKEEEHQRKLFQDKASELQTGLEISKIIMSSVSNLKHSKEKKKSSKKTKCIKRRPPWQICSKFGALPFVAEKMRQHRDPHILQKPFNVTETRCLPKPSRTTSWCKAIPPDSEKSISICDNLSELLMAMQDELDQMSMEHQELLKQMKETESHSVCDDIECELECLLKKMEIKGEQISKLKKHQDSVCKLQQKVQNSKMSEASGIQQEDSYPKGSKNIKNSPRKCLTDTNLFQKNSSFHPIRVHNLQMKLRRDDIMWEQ
Sequence of UniProt P0DMB2 (P0DMB2 whole entry, looked up): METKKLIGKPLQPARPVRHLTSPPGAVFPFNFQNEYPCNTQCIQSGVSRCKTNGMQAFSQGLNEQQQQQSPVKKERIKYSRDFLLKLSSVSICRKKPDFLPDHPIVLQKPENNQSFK
Sequence of UniProt O76039 (O76039 whole entry, looked up): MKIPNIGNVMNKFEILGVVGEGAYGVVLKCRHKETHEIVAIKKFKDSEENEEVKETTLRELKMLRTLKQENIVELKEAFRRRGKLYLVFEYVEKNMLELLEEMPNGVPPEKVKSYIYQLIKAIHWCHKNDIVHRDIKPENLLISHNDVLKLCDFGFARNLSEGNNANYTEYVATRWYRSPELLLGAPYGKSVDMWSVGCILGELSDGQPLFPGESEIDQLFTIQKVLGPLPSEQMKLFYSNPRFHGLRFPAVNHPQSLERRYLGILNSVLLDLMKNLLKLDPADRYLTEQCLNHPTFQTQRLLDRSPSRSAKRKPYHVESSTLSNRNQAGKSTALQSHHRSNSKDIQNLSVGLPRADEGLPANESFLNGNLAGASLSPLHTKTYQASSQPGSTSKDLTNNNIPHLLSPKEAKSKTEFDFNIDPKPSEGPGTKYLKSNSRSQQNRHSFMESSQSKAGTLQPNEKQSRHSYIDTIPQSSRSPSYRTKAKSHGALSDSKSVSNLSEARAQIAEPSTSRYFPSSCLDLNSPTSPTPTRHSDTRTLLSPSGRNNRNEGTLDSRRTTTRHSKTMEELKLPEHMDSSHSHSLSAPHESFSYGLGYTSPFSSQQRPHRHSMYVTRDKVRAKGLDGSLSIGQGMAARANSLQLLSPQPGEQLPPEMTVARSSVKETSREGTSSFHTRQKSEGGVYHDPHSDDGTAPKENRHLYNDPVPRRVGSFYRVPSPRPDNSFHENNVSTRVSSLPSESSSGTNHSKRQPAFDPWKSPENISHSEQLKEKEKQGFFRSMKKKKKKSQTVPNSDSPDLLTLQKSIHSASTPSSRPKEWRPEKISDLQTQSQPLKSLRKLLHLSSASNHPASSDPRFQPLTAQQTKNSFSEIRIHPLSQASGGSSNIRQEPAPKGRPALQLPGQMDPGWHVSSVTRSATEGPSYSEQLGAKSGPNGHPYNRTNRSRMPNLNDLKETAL
Sequence of UniProt Q9BYV8 (Q9BYV8 whole entry, looked up): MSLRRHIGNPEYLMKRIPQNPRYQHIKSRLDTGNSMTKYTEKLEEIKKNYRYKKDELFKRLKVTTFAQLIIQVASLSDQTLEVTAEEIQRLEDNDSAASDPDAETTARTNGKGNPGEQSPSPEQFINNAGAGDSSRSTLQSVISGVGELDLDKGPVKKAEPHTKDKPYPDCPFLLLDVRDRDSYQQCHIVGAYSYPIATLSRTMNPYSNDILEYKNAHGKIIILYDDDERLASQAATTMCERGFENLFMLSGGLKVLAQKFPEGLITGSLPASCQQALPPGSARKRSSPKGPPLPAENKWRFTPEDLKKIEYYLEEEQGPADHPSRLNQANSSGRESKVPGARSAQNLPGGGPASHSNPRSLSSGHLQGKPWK
Sequence of UniProt P30281 (P30281 whole entry, looked up): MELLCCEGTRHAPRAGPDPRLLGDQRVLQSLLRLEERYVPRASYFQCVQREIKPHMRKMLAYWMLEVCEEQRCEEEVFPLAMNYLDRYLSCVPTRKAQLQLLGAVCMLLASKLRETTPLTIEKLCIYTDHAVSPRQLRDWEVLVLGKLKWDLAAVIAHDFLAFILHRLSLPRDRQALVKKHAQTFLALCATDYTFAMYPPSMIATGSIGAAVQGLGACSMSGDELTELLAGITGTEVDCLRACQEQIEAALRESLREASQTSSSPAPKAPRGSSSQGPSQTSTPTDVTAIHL

log2 fold change, inactive:
C3AR1 (UniProt Q16581) 0.02
CCND3 (UniProt P30281) -0.083
CDKL5 (UniProt O76039) -0.167
CASP7 isoform 3 (UniProt P55210) -0.07
CDK11A (UniProt Q9UQ88) 0.092
ATG4D (UniProt Q86TL0) -0.031
B3GALT6 (UniProt Q96L58) -0.123
CDAN1 (UniProt H3BPZ6) 0.118
CDC14A isoform 2 (UniProt Q9UNH5) 0.031
CEP57L1 (UniProt Q8IYX8) 0.056
BAHCC1 (UniProt Q9P281) -0.191
CCP110 (UniProt O43303) -0.006
CENPV (UniProt Q7Z7K6) -0.119
CEP41 (UniProt Q9BYV8) 0.062
ATPSCKMT (UniProt Q6P4H8) -0.039
CDK16 isoform 2 (UniProt Q00536) 0.063
CEP295 isoform 3 (UniProt Q9C0D2) 0.004
ATE1 (UniProt O95260) -0.068
CHCHD7 isoform 4 (UniProt Q9BUK0) -0.052
BRD3 (UniProt Q15059) -0.022
CAPNS1 (UniProt K7ES78) 0.158
BICRA (UniProt Q9NZM4) -0.059
C8orf88 (UniProt P0DMB2) 0.038
C16orf70 (UniProt Q9BSU1) 0.058
CCDC130 (UniProt P13994) -0.689

compound: C[C@H](C1=CC=C(C=C1)C(=O)NC2=C3C=CNC3=NC=C2)N; assay: as above
Summary of the method: as §1

log2 fold change, active:
CEP128 (UniProt Q6ZU80) -1.2
BAHCC1 (UniProt Q9P281) -0.956
CEP295 isoform 3 (UniProt Q9C0D2) -0.365
CHCHD7 isoform 4 (UniProt Q9BUK0) -0.382
BRD3 (UniProt Q15059) -0.333

log2 fold change, inactive:
C3AR1 (UniProt Q16581) -0.025
CCND3 (UniProt P30281) -0.175
CDKL5 (UniProt O76039) -0.128
CDK11A (UniProt Q9UQ88) 0.049
CDCA8 (UniProt Q53HL2) 0.319
CAMK2B (UniProt Q13554) -0.045
CASC1 (UniProt Q6TDU7) -0.175
CEP57L1 (UniProt Q8IYX8) -0.039
C6orf120 (UniProt Q7Z4R8) -0.03
CENPV (UniProt Q7Z7K6) 0.089
CARHSP1 (UniProt H3BNU9) 0.16
CEP41 (UniProt Q9BYV8) 0.047
CDK16 isoform 2 (UniProt Q00536) -0.016
ATE1 (UniProt O95260) 0.032
BICRA (UniProt Q9NZM4) -0.027
C8orf88 (UniProt P0DMB2) 0.054
CAD (UniProt H7BZB3) 0.069
BMT2 (UniProt Q1RMZ1) 0.116

compound: C[C@H](Nc1ncnc2nc[nH]c12)c1cc2cccc(Cl)c2c(=O)n1-c1ccccc1 [duvelisib]; assay: as above
Summary of the method: as §1

log2 fold change, inactive:
CCND3 (UniProt P30281) 0.015
CDKL5 (UniProt O76039) 0.073
CASP7 isoform 3 (UniProt P55210) 0.009
CDK11A (UniProt Q9UQ88) -0.003
CDCA8 (UniProt Q53HL2) 0.031
ATG4D (UniProt Q86TL0) 0.109
CAMK2B (UniProt Q13554) -0.011
B3GALT6 (UniProt Q96L58) 0.045
CEP128 (UniProt Q6ZU80) -0.022
CEP57L1 (UniProt Q8IYX8) -0.004
BAHCC1 (UniProt Q9P281) 0.002
C6orf120 (UniProt Q7Z4R8) -0.036
CCP110 (UniProt O43303) 0.084
CEP41 (UniProt Q9BYV8) -0.013
ATPSCKMT (UniProt Q6P4H8) -0.036
CDK16 isoform 2 (UniProt Q00536) 0.043
CHCHD7 isoform 4 (UniProt Q9BUK0) -0.01
BRD3 (UniProt Q15059) 0.1
CAPNS1 (UniProt K7ES78) 0.17
CDC25A (UniProt P30304) -0.014
ATXN2 (UniProt F8WB06) 0.187
BICRA (UniProt Q9NZM4) 0.105
C8orf88 (UniProt P0DMB2) 0.058
C16orf70 (UniProt Q9BSU1) -0.013
CHD4, A0A2R8Y521 0.006
